GPR151 ag = activators of human GPR151 | PathHunter beta-arrestin GPR151 cells, luminescence | activation, % at 11.2 µM | Q8TDV0 | actives 1% (n = 650,000); in the data active means activation above about 4.9%
Target sequence (Q8TDV0 whole entry, looked up): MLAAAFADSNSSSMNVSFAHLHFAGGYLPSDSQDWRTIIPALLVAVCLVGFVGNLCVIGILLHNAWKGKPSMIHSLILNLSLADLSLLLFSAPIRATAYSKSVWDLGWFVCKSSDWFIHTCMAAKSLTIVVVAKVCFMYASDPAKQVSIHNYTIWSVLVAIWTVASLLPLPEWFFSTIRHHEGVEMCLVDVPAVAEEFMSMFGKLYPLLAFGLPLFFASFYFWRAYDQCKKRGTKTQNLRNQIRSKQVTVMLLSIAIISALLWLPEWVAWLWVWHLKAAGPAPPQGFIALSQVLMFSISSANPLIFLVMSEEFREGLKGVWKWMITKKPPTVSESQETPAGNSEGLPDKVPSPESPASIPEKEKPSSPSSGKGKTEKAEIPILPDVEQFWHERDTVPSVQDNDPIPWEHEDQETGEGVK
FBW7 act = human FBW7 E3 ligase activation, primary screen; AlphaScreen FBW7–phospho-cyclin E peptide binding, activator screen; AID 1259310; Q969H0; actives 0.13% (n = 650,000); normalized activity (activation), % at 26.1 µM; in the data active means normalized activity above about 1.9%;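 further: purified mutant Fbw7 with reduced substrate affinity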
MITF primary = human MITF inhibition, primary screen; O75030; AlphaScreen MITF homodimerization, bead proximity signal; inhibition, % at 2.6 µM; actives 0.91% (n = 650,000); AID 1259374; in the data active means inhibition above about 50%
TEAD-YAP inh = TEAD-YAP interaction inhibition | HEK-TIYL cells, TEAD-Gal4/YAP UAS-luciferase luminescence | inhibition, % at 9.12 µM | actives 1.4% (n = 640,000); in the data active means inhibition above about 32%
Of the large screens only hits and unclear results are named; the others gave an inactive call; ! = not confirmed by another sample. Shown are actives, neighbours in structure and some others; about 3.4% of the full set was active somewhere.

NC(=O)c1cccc(Nc2nccc(-c3cccc(Nc4ccccc4)c3)n2)c1	none
O=C(Nc1ccc(-c2nc3ccccc3c(=O)o2)cc1)C1CC1	TEAD-YAP inh 48
CC1(C)CC(=O)c2cc(C(=O)NCCCO)c(=O)n(-c3ccccc3)c2C1	none
COc1ccc(N=C2NC(=O)/C(=C\c3cc(OC)ccc3OC)S2)cc1	none
CCN(CC)c1ccc2cc(S(=O)(=O)c3ccc(F)cc3)c(=O)oc2c1	FBW7 act 2.1
O=C(CCC(=O)N/N=C/c1ccc([N+](=O)[O-])cc1)N/N=C/c1ccc([N+](=O)[O-])cc1	none
O=C(N/N=C/c1ccc([N+](=O)[O-])c(O)c1)/C(=C\c1cccs1)NC(=O)c1ccccc1	none
Cc1cc(C(=O)CN2CCN(C)CC2)c(C)n1-c1ccc(Br)cc1	MITF primary 88
Cc1ccc(C2(c3ccc(C)cc3)CC2C(=O)Nc2cccc(Br)c2)cc1 (stereo unspecified)	none
Cc1sc2nc(-c3cccnc3)nc(NCc3cccnc3)c2c1C	MITF primary 73.2, TEAD-YAP inh 68.1
C[C@]12C=CC(=O)C=C1CCC1C2[C@@H](O)C[C@@]2(C)C1CC[C@]2(O)C(=O)COC(=O)CCC(=O)O (stereo partly specified)	FBW7 act 8.0
CN1C(C(=O)Nc2ccccn2)=C(O)c2sccc2S1(=O)=O	FBW7 act 2.0!
COc1ccc(/C=N\Nc2cc(C)nc(-c3ccccc3O)n2)c(OC)c1	none
O=C(N/N=C/c1ccc(O)c(O)c1)N/N=C/c1ccc(O)c(O)c1	MITF primary 95
COc1ccccc1-n1c(SCC(=O)Nc2ccccc2F)nnc1-c1cccnc1	TEAD-YAP inh 58.3
COc1ccc(-c2ccc(C(=O)NCCOc3ccccc3)s2)cn1	none
O=C(N/N=C/c1ccc(O)cc1)c1cccs1	none
CCOc1ccc(C2C(C#N)=C(N)N(c3ccc(OC)cc3)C3=C2C(=O)CCC3)cc1 (stereo unspecified)	TEAD-YAP inh 50.2
Cc1cc2c(cc1C)C(c1cccc([N+](=O)[O-])c1)CC(=O)N2 (stereo unspecified)	none
CC(c1ccccc1)n1c(=O)[nH]c2ccccc21 (stereo unspecified)	none
N#C/C(=C\c1ccc(N2CCOCC2)cc1)C(=O)NCc1ccc(Cl)cc1	none
CN1CCC(=NNC(=O)C2COc3ccccc3O2)CC1 (stereo unspecified)	TEAD-YAP inh 38
COc1ccccc1Nc1c2c(nc3ncnn13)CCC2	none
Cc1ccc(-n2c(-c3ccc(F)cc3)nn(CCNC(=O)C3CCC3)c2=O)nc1	none
CCOC(=O)c1ccccc1NC(=O)Cn1c(=O)oc2ccccc21	none
O=C(CCn1nnc2ccccc21)N/N=C/c1cccc(Cl)c1	none
Cc1cc(NCCc2ccc(O)cc2)nc(-c2ccc(N3CCN(C)CC3)cc2)n1	TEAD-YAP inh 52.8
CCOc1ccc(CNCc2c(C(=O)O)[nH]c3cc(C)ccc23)cc1	none
COc1ccccc1NC(=O)c1ccccc1NC(=O)c1ccccc1	none
C=CCNc1nc(N)c(C(N)=NC#N)s1	TEAD-YAP inh 74
Cc1cc(Nc2ccc(N3CCOCC3)cc2)nc(Nc2ncccn2)n1	none
CCN(CC)CCNC(=O)CN1C(=O)/C(=C\c2ccc(Cl)cc2)Sc2ccccc21	none
O=C(N/N=C/c1c[nH]c2ccccc12)c1ccncc1	none
CCOc1ccc(N/C=C/C(=O)c2ccccc2)c([N+](=O)[O-])c1	TEAD-YAP inh 60
CCN(CC)C(=O)c1ccc2nc(NC(=O)c3ccc(N)cc3)sc2c1	TEAD-YAP inh 79.9
O=C(Nc1ccc(Cl)cc1Cl)c1cccnc1Cl	none
COc1ccccc1/C=N/NC(=O)c1ccccc1Cl	none
Cc1ccc(CN2CCCC(C(=O)N3CCCCC3)C2)cc1 (stereo unspecified)	none
Cc1cc(Nc2ccc3c(c2)OCO3)nc(Cl)n1	none
NS(=O)(=O)c1ccc(CCNC(=O)CSc2nc3ccc(N4CCCCC4)cc3c(=O)n2Cc2ccccc2)cc1	none
O=C(c1ccccc1)c1ccccc1-n1cccc1	none
C(=N\Nc1nn[nH]n1)/c1ccc(N2CCOCC2)cc1	MITF primary 58
CCN(C1=C(N2CCCC2)C(=O)c2ccccc2C1=O)c1ccccc1	MITF primary 69.3
CCC(C)NCCOCCOc1ccc(C)cc1 (stereo unspecified)	none
CCOC(=O)c1sc(NC(=O)Cc2cccc3ccccc23)nc1C	none
CCC(Sc1ccc2nnc(-c3ccccn3)n2n1)C(=O)OC (stereo unspecified)	FBW7 act 7.2
COc1cc(/C=N\NC(=O)CNc2ccc(Cl)cc2Br)ccc1O	none
COc1cc(/C=C2\SC(N3CCOCC3)=NC2=O)ccc1O	TEAD-YAP inh 54
CCCCN(CCCC)C(=O)Cc1cccs1	TEAD-YAP inh 44
O=S(=O)(NCc1ccco1)c1ccc(Oc2ccc(S(=O)(=O)NCc3ccco3)cc2)cc1	TEAD-YAP inh 48.0
COc1ccccc1-n1c(CNC(=O)c2cccc(C)c2)nnc1SCC(=O)N1N=C(c2cccs2)CC1c1ccc(F)cc1 (stereo unspecified)	none
CCN1C(=O)/C(=c2\sc3n(c2=O)C(c2cccs2)C(C(=O)OC)=C(C)N=3)c2ccccc21 (stereo unspecified)	none
CCOC(=O)c1sc(NC(=O)CCCOc2ccc(Cl)cc2Cl)c(C#N)c1C	none
CC(C)CCOc1ccc(/C=N/n2cnnc2)cc1	none
OCC1CCCN1c1nc(NCCc2ccc(O)cc2)c2ncn(-c3ccccc3)c2n1 (stereo unspecified)	TEAD-YAP inh 43
CC(=O)Oc1cn(Cc2ccccc2)c2nc(C)n3c4ccccc4nc3c12	none
COc1cc(C=C(C#N)C#N)ccc1OC(=O)c1cccs1	none
Cc1cc(S(=O)(=O)NCc2ccncc2)c(C)c(C)c1C	TEAD-YAP inh 43
O=C(/C=C/c1ccco1)NC(=S)NCc1cccnc1	TEAD-YAP inh 47.4
Cc1ccc(C(=O)Nc2ccc3c(c2)OCCO3)cc1	none
COc1ccc2c(c1)CC(c1nc3c(OCCN(C)C)cc(-c4cn[nH]c4)cc3s1)CO2 (stereo unspecified)	TEAD-YAP inh 73.3
Cc1cccc(N(C)c2ccnc3c(-c4cccc(CO)c4)cnn23)c1	TEAD-YAP inh 76
Cc1ccc(CSc2nc3c(c(=O)[nH]c(=O)n3C)n2CCCc2ccccc2)cc1	none
CCCN1C(=O)C(O)(CC(=O)c2ccccc2O)c2cc(Br)ccc21 (stereo unspecified)	TEAD-YAP inh 38
CCOC(=O)c1c(NC(=O)COc2c(C)cc(Cl)cc2Cl)sc2c1CCCC2	none
O=C(c1ccccc1F)N1CCCC(c2nc(N3CCOCC3)ncc2-c2ccncc2)C1 (stereo unspecified)	TEAD-YAP inh 56
COc1ccc(CC(=O)N2CCCC(c3c(S(C)(=O)=O)cnc4ncnn34)C2)cc1 (stereo unspecified)	none
CCCNc1ccc2ncc(-c3ccc(O)c(OC)c3)n2n1	TEAD-YAP inh 71
N#Cc1ccc(-c2nc(-c3c(F)cccc3F)no2)cc1	none
NC(=O)c1c(NC(=O)CSc2nc(-c3ccccc3)cn2N)sc2c1CCC2	TEAD-YAP inh 35.8
COc1ccc(C(=O)/C(=C\c2ccc(C)o2)c2nc3ccccc3o2)cc1	TEAD-YAP inh 37.8
COc1ccc(/C(C)=N\NC(=O)COc2ccc(C)cc2C)cc1OC	none
CCOc1ccc(-n2c(CNC(=O)c3ccc(S(=O)(=O)N(C)C)cc3)nnc2SCC(=O)Nc2ccc(OC)cc2)cc1	none
CCCOc1ccc2ccccc2c1/C=C1\SC(N)=NC1=O	TEAD-YAP inh 52
COc1ccc(-n2nc(C(=O)Nc3ccc(Br)cc3C)c3ccccc3c2=O)c(OC)c1	none
OCCC1CN(Cc2cnc(N3CCOCC3)s2)CCN1Cc1ccsc1 (stereo unspecified)	none
